Measurements as given in PubChem BioAssay AID492999 (Johns Hopkins Ion Channel Center, 2010).
Hit rate of the full screen: of about 1,700 compounds, about 1,100 (65%) were called active.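 The calls were made as follows: active = duplicate-averaged calcium response above the buffer-only control mean plus 5 SD of those controls; inactive = the rest.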 So high a share suggests a set chosen from earlier hits. A selection follows.

test: enhanced carbachol calcium response, M3R/RGS4 cells, RGS4 inhibitor project, cell-based, validation screen, HEK293 M3R/RGS4, calcium flux (AID 492999); settings: HEK293 M3R/RGS4, carbachol calcium Fluo-4 fluorescence, at 10 µM, carbachol added at its EC20; stronger effect = higher value, 0 = buffer wells, 100 = carbachol control;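 as to calcium response: integrated fluorescence ratio F max minus min over baseline F0; higher response in RGS4-induced cells means RGS4 inhibition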

SMILES | calcium response
Cc1cc(C)nc(S/C=C/C(=O)c2ccccc2)n1 | 19.5% (active)
CCn1c(O)c(N=NC2=NC(=O)CS2)c2cc(C)ccc21 | inactive
COc1ccc(S(=O)(=O)Nc2ccc(O)c(Sc3nc4ccccc4s3)c2)cc1 | 23% (active)
O=C(Nc1ccc(Cl)cc1)OCc1cc(-c2ccccc2)on1 | inactive
COc1cc2c(cc1O)C(SC)=NC(C)(C)C2 | 26.5% (active)
Cc1cc(-c2n[nH]c(=S)n2/N=C/C(Br)=C/c2ccccc2)n[nH]1 | 18% (active)
O=C(O)c1ccc2c(c1)C(=O)N(c1ccc(/C=C/C(=O)c3ccccc3)cc1)C2=O | 93% (active)
CS(=O)(=O)N(CC(O)Cn1c2ccccc2c2ccccc21)c1cccc2ccccc12 (centres undefined) | 14.5% (active)
Cc1ccc(C)c(Cn2nnc3c(=O)[nH]c(C(=O)Nc4ccc(F)cc4)nc32)c1 | 56.5% (active)
Cc1ccc(S/C(=N\S(=O)(=O)c2ccc(Cl)cc2)c2ccccc2)cc1 | inactive
Cc1nc(-c2ccccc2)sc1C(=O)/C=C/c1ccccc1 | 10% (active)
C=CCOc1ccc(/C=C2/C(=O)ON=C2C)cc1OCC | 14.5% (active)
O=C(O)C(c1ccccc1)N1C(=O)/C(=C\c2ccc(-c3cccc(Cl)c3)o2)SC1=S (centres undefined) | 13.5% (active)
CC(C)Cc1nc(Nc2ccc(S(=O)(=O)N3CCCC3)cc2)c2nnn(Cc3ccccc3)c2n1 | inactive
CCCCOC(=O)CNc1nnc(SCC(=O)OCC)[nH]c1=O | 63.5% (active)
O=C(NCCCc1ccccc1)C1CCC(CNc2c(N3CCCCC3)c(=O)c2=O)CC1 (centres undefined) | inactive
Cc1ccc(Nc2nc(N)nc(CN3CCN(Cc4ccccc4)CC3)n2)cc1Cl | inactive
O=C1Nc2ccc(Br)cc2/C1=N/N=C/C1=C(N2CCOCC2)C(=C\c2ccccc2)/CC1 | 18.5% (active)
COc1ccc(/C(O)=C2/C(=O)C(=O)N(c3nc(C)c(C)s3)C2c2ccco2)cc1 (centres undefined) | inactive
O=C(O)c1ccc2c(=O)n3c(nc2c1)/C(=C/c1ccc(Cl)c([N+](=O)[O-])c1)CC3 | inactive
O=S(=O)(Nc1nccs1)c1ccc2c(c1)OCCO2 | inactive
O=C(CCN1CCc2ccccc2C(O)(c2ccccc2)C1)c1ccc2c(c1)OCCO2 (centres undefined) | 100% (active)
COC(=O)Cn1cc(/C=C/[N+](=O)[O-])c2ccccc21 | 33.5% (active)
COc1ccc(C(C[N+](=O)[O-])n2nc(C)cc2C)cc1 (centres undefined) | 10% (active)
O=C1NC(c2ccc(-c3ccccc3[N+](=O)[O-])o2)C(C(=O)c2ccc(Cl)cc2)C(O)(C(F)(F)F)N1 (centres undefined) | 18.5% (active)
Cc1ccc(Sc2cc(N3CCOCC3)nc(-c3ccccc3)n2)cc1 | 28% (active)
COc1cc(/C=C2/SC(=S)N(Cc3ccccc3)C2=O)cc(OC)c1O | inactive

SMILES | calcium response
O=C(/C=C/c1ccc(Cl)c([N+](=O)[O-])c1)c1ccc(O)cc1 | 22% (active)
Cc1nn(C(C)C(=O)N2CCOCC2)c(=O)c2nn(-c3ccccc3)c(C)c12 (centres undefined) | inactive
COc1ccc(/C=C/C(=O)c2ccc(OC)cc2O)cc1 | inactive
Cc1ccsc1/C=N/n1c(=S)[nH]nc(C)c1=O | 22.5% (active)
Oc1ccc(/C=N/Nc2ccc(C(F)(F)F)cn2)cc1O | 16.5% (active)
Cc1c(NC(=O)c2coc(=O)c(Br)c2)c(=O)n(-c2ccccc2)n1C | 24.5% (active)
O=C(Nc1ccccc1)OCc1cc(-c2ccc(Cl)cc2)on1 | inactive
C1=C(N2CCOCC2)/C(=C/c2nc3ccccc3[nH]2)CC1 | 49% (active)
COc1ccc(OC)c(S(=O)(=O)N2CCCC(C(=O)N3CCC(C(N)=O)CC3)C2)c1 (centres undefined) | inactive
CNCC(O)c1ccc(O)c(O)c1 (centres undefined) | 21.5% (active)
Nc1cccc(-c2cc(-c3ccccc3)nc(-c3cccc(N)c3)n2)c1 | 13.5% (active)
C=C(C)C(=O)O[C@H]1C/C(C)=C\C(=O)/C=C(\C)[C@H](O)[C@@H]2OC(=O)C(=C)[C@@H]21 | 26.5% (active)
CC(=O)Nc1ccc(S(=O)(=O)Nc2nc(-c3ccc(C(C)(C)C)cc3)cs2)cc1 | 19.5% (active)
CC(C)c1nc(SCC(=O)Nc2cccc(C(=O)O)c2)c2c3c(sc2n1)CCCC3 | 27.5% (active)
CCc1ccc2oc(-c3ccc(N)cc3)nc2c1 | 17% (active)
CCOC(=O)C1CCN(C(c2cc3cc(C)cc(C)c3[nH]c2=O)c2nnnn2C2CCCCC2)CC1 (centres undefined) | 18% (active)
COC(=O)C1CCN(C(=O)c2cc(=O)[nH]c3ccccc23)CC1 | inactive
CCc1ccc(C2C(C#N)=C(N)N(N3CCOCC3)C3=C2C(=O)CC(C)(C)C3)s1 (centres undefined) | inactive
C=CCSc1nc2c(c(=O)[nH]1)C(C(C)C)C(C#N)=C(N)O2 (centres undefined) | 26% (active)
O=C(/C=C/Sc1ncn[nH]1)c1ccc(Cl)cc1 | 45.5% (active)
COCCCNC(=S)N(CCN(C)C)Cc1cc2cc3c(cc2[nH]c1=O)OCCO3 | inactive
CCOC(=O)C1=NN(c2ccc(Cl)cc2)/C(=C/C2=NCCc3cc(OC)c(OC)cc32)S1 | 10.5% (active)
O=[N+]([O-])/C=C/c1ccc2c(ccn2Cc2ccccc2)c1 | 56.5% (active)
Brc1ccc(-c2csc(N/N=C/c3cccnc3)n2)cc1 | 7.5% (active)
Cc1nn2c(=O)cc(COC(=O)c3ccc(NC(=O)C(C)(C)C)cc3)nc2s1 | inactive
O=C(/C=C/c1ccc(Cl)c([N+](=O)[O-])c1)c1cccnc1 | 9% (active)
CCc1nnc(NS(=O)(=O)c2ccc(N=Cc3c(C)[nH]n(-c4ccc(C)cc4)c3=O)cc2)s1 | inactive

SMILES | calcium response
O=C(COC(=O)c1cccc(Br)c1)Nc1cccc2c1C(=O)c1ccccc1C2=O | inactive
Oc1ccc(-c2[nH]ncc2-c2nc3ccccc3s2)c(O)c1 | 12% (active)
Cc1ccc(SC(CC(=O)c2ccc(C(C)(C)C)cc2)C(=O)O)cc1 (centres undefined) | inactive
CCC(c1nnnn1Cc1ccco1)N(Cc1cc2cc(OC)ccc2[nH]c1=O)C1CCCCC1 (centres undefined) | inactive
Cc1nc(Nc2ccc(S(=O)(=O)N3CCCC3)cc2)c2nnn(Cc3ccccc3)c2n1 | inactive
Nc1ccccc1SC(C[N+](=O)[O-])c1ccccc1 (centres undefined) | 38.5% (active)
COc1ccccc1C1C(C#N)=C(N)Oc2c1c(-c1ccccc1)nn2-c1ccccc1 (centres undefined) | 34.5% (active)
O=C1c2ccccc2NC(c2ccc(-c3cccc(Cl)c3)o2)N1O (centres undefined) | 24.5% (active)
Cc1ccc(/C=C2\CCn3c2nc2cc(C(=O)O)ccc2c3=O)c(C)c1 | 52% (active)
C#CCOc1ccc(/C=C2/C(=O)NN(c3ccccc3)C2=O)cc1OC | 9% (active)
COc1cc(Br)cc(/C=N/c2ncn[nH]2)c1O | 8% (active)
Cn1c(-c2ccco2)nc2cc3ccccc3cc21 | inactive
CCOC(=O)[C@@H]1[C@H]2COc3ccc(Br)cc3[C@H]2N2C(=O)N(c3ccc(Cl)cc3)C(=O)[C@@]12C | inactive
O=[N+]([O-])c1c(NCCO)cc(Sc2nc3ccccc3s2)c2nonc12 | inactive
CCOc1ccc(NC(=O)C/C(C)=N/NC(=O)Cc2cccs2)cc1 | inactive
C[C@H](NC(=O)c1nc[nH]c1C(=O)NCC(=O)OC(C)(C)C)c1ccccc1 | 13% (active)
C#CCOc1ccc(/C=C2/C(=O)ON=C2C)cc1OCC | 16% (active)
CNc1nc(Nc2ccc(C)c(Cl)c2)nc(N)c1[N+](=O)[O-] | 6% (active)
CCCCC1S/C(=N/N=C/c2cccs2)NC1=O (centres undefined) | 18% (active)
c1ccc(C[C@H]2CNCCN2CCC23CC4CC(CC(C4)C2)C3)cc1 | 26.5% (active)
COc1ccc(-c2csc(Nc3ccc(O)cc3)n2)cc1 | 10% (active)
COc1ccc(NCc2nnc(SCc3ccccc3)n2-c2ccc(OC)cc2)cc1 | inactive
COc1cc(/C=C2/C(=O)NN(c3cccc(Cl)c3)C2=O)cc(Br)c1O | 30.5% (active)
Cc1ccc(NC(=O)c2c(NC(=O)CCC(=O)O)sc3c2CCCCC3)cc1 | inactive
CCOc1ccc(/C=N/NC(=O)CSc2ccccn2)cc1O | inactive
